Each compound was assayed against Left-right determination factor 2 (Homo sapiens) (UniProt O00292) (assay: LEFTY2 binders on small-molecule microarrays, primary screen, biochemical, small-molecule microarray, 635 nm fluorescence scan (AID 1110)). Settings: LEFTY2 binding, higher = more signal.
Sequence of Left-right determination factor 2 (Homo sapiens) (O00292 whole entry, looked up): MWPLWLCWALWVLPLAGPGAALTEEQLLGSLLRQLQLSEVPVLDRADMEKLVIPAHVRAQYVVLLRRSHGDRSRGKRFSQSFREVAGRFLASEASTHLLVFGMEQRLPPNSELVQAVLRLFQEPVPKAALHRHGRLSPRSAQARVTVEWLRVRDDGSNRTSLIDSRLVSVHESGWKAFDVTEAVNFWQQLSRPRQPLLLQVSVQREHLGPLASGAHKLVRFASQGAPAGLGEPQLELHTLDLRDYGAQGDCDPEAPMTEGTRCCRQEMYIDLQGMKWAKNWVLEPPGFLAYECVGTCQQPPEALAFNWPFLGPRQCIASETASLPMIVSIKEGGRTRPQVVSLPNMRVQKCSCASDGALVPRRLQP
`CCc1cccc(NC(=O)O[C@H]2[C@H](OC(=O)Nc3ccc4c(c3)OCO4)[C@H](OC(=O)Nc3ccc4c(c3)OCO4)[C@@H](OC)O[C@@H]2CO)c1` gave a composite z-score of -0.263. `C=C(COC)/C(=C/C[C@H](OC(=O)c1ccncc1)c1cccc(OCCO)c1)c1cnc2ccccc2c1` was tested, and the composite z-score was 0.791. With `COCCn1c(C(=O)N2CCCC2)cc2c1C[C@H]1CN(C(=O)c3ccccc3)[C@@](Cc3ccccc3)(C(=O)OC)[C@@H]21` the composite z-score was 0.222. `O=C1C2C=CC(C(O)C(c3ccccc3)c3ccccc3)N(Nc3ccccc3)C2C(=O)N1c1ccccc1` (stereo unspecified) was tested, and the composite z-score was 0.438. Compound `Cc1ccc(S(=O)(=O)N2[C@@H](c3ccccc3)C(C(=O)O)=CC[C@H]2c2ccc(C#N)cc2)cc1` has a composite z-score of -0.145. `C=CCC(OC(C)=O)[C@@H]1[C@@H](N(Cc2cc3ccccc3o2)C(=O)c2ccc(-c3ccccc3)cc2)c2cc(OCCCO)ccc2N1C(=O)c1ccc2ccccc2n1` (stereo partly specified) showed a composite z-score of 0.163.
